# Laboratory results from PubChem BioAssay (Tox21).
# Where “and” joins values, the source holds several entries; their conditions need not be identical. Identical values can stand only once. Results filed as inconclusive are left out. A call without a number means that no potency is given here. The source holds several records for some structures; these can differ, active in one and inactive in another. Calls of active or inactive are those of the source. Unless noted, the call rests on the fitted dose curve; in most records, active means well fitted curve in the direction sought with a large enough effect in the repeat runs; inconclusive means weak or mixed curves; inactive means no such curve, though single readings can be large; an effect the other way counts as inactive or inconclusive.
# Legend:
# [1] = qHTS assay to identify small molecule antagonists of the vitamin D receptor (VDR) signaling pathway - cell viability counter screen (AID 743225); further: nearly all actives have a fitted effect of over 50% in size; further: potency means the concentration at half of the fitted maximal effect
# In short: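 Read-out: CellTiter-Glo luminescence measured 30 min after reagent addition at room temperature. Cells were VDR-bla HEK 293T exposed 16 h at 37C, 5% CO2, to compound with 3 nM final calcitriol agonist.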
# [2] = qHTS assay to identify small molecule agonists of the NFkB signaling pathway (AID 1159509; active means well fitted curve in the direction sought with a large enough effect in the signal ratio in the repeat runs, not every such curve was filed as active; the % refers to the signal ratio)
# In short: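 Pathway activation was measured in ME-180 cells stably expressing beta-lactamase under NF-kB response element control. Substrate cleavage was read as the 460/530 nm emission shift after 5 hr compound incubation.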
# [3] = qHTS assay to identify small molecule agonists of the NFkB signaling pathway - cell viability counter screen (AID 1159515; calls by dose curve; further: nearly all actives have a fitted effect of over 55% in size; further: potency means the concentration at half of the fitted maximal effect)
# In short: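 Cells are seeded (2,000 NFkB-bla ME-180 per well), rested overnight, and dosed with DMSO-dissolved compounds for 5 hr at 37 C. Viability is then read by CellTiter-Glo luminescence after 30 min at room temperature.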
# [4] = qHTS assay to identify small molecule agonists of the endoplasmic reticulum stress response signaling pathway (AID 1159516; active means well fitted activation curve with a large enough effect in the signal ratio in the repeat runs, not every such curve was filed as active; the % refers to the signal ratio)
# In short: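 Cells are seeded at 1,500 per well and incubated overnight. Compounds in DMSO are added for 5 hr at 37 C, then beta-lactamase FRET substrate for 2 hr at room temperature, and fluorescence at 460 and 530 nm is measured.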
# [5] = qHTS assay to identify small molecule agonists of the endoplasmic reticulum stress response signaling pathway - cell viability counter screen (AID 1159517; calls by dose curve; further: nearly all actives have a fitted effect of over 50% in size; further: potency means the concentration at half of the fitted maximal effect)
# In short: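 In parallel with the ESRE reporter read, cytotoxicity was scored by CellTiter-Glo luminescence (30 min, room temperature) on HeLa ESRE-bla cells dosed for 5 hr.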
# [6] = target: Nuclear receptor ROR-gamma (Homo sapiens) (UniProt P51449); assay: qHTS assay to identify small molecule antagonists of the retinoid-related orphan receptor gamma (ROR-gamma) signaling pathway (AID 1159521; further: nearly all actives have a fitted effect of over 50% in size; further: potency means the concentration at half of the fitted maximal effect)
# In short: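 CHO Tet-on RORγ, RORE-luc reporter. Cpd 2 h pre-incubation, then dox hyclate 1 uM final, 16 h, 37 C/5% CO2. ONE-Glo luminescence; decrease = antagonist.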
# [7] = qHTS assay to identify small molecule agonists of the AP-1 signaling pathway - cell viability counter screen (AID 1159525; calls by dose curve; further: nearly all actives have a fitted effect of over 55% in size; further: potency means the concentration at half of the fitted maximal effect)
# In short: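 Same-well cytotoxicity counter screen of the Tox21 10K library in ME-180 cells. The readout is ATP-dependent luminescence after 5 h compound treatment. Data are normalised to DMSO and tetra n-octyl ammonium bromide controls.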
# [8] = qHTS assay to identify small molecule agonists of the AP-1 signaling pathway (AID 1159526; calls by dose curve)
# [9] = qHTS assay to identify small molecule agonists of the RXR signaling pathway - cell viability counter screen (AID 1159529); further: nearly all actives have a fitted effect of over 50% in size; further: potency means the concentration at half of the fitted maximal effect
# In short: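 HEK 293T RXRa-bla cells, 2% CS-FBS; 5 h settle; cpd 16 h 37 C, 5% CO2; CellTiter-Glo 30 min RT, luminescence. Tetraoctyl ammonium bromide as positive control.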
# [10] = qHTS assay to identify small molecule antagonists of the retinoid acid receptor (RAR) signaling pathway - cell viability counter screen (AID 1159551); further: nearly all actives have a fitted effect of over 35% in size; further: potency means the concentration at half of the fitted maximal effect
# In short: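 Cells (C3RL4) are plated, incubated overnight, dosed with compound in DMSO, then given retinol at 1 uM final. After 6 h at 37 C, CellTiter-Glo is added and luminescence read following 30 min at room temperature.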
# [11] = qHTS assay to identify small molecule antagonists of the retinoic acid receptor (RAR) signaling pathway (AID 1159552; further: nearly all actives have a fitted effect of over 50% in size; further: potency means the concentration at half of the fitted maximal effect)
# In short: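 Cells of the C3RL4 line were seeded, incubated overnight, then dosed with compounds in DMSO followed immediately by retinol (1 uM final). Six hours later luciferase detection reagent went in; signal was measured after 30 min at RT.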
# [12] = qHTS assay to identify small molecule agonists of the retinoic acid receptor (RAR) signaling pathway (AID 1159553); settings: C3RL4 RARE luciferase reporter, agonist, 6 h; activation: at 73.3 µM (top of the series) unless noted
# In short: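 Seed C3RL4 reporter cells at 1,000 per well and incubate overnight at 37 C. Add compounds in DMSO, incubate 6 hr. Add luciferase reagent, wait 30 min at room temperature, read luminescence.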
# [13] = qHTS assay to identify small molecule antagonists of the retinoid-related orphan receptor gamma (ROR-gamma) signaling pathway - cell viability counter screen (AID 1159520); further: nearly all actives have a fitted effect of over 50% in size; further: potency means the concentration at half of the fitted maximal effect
# In short: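 Tet-on ROR gamma CHO cells were given compounds for 2 hr, then doxycycline hyclate at 1 uM final, and incubated 16 hr at 37 C. Viability was measured as ATP content by CellTiter-Glo luminescence.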
# [14] = target: Retinoic acid receptor RXR-alpha (Homo sapiens) (UniProt P19793); assay: qHTS assay to identify small molecule agonists of the RXR signaling pathway (AID 1159527; calls by dose curve; further: nearly all actives have a fitted effect of over 35% in size; further: potency means the concentration at half of the fitted maximal effect)
# In short: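 Read-out: beta-lactamase FRET ratio (405 nm excitation, 460 and 530 nm emission) after 2 hr substrate loading at room temperature. Cells were RXR-alpha-UAS-bla HEK 293T treated with compounds for 16 hr in 2% charcoal-stripped FBS medium.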
# [15] = qHTS assay to identify small molecule agonists of the estrogen related receptor (ERR) signaling pathway (AID 1224820)
# In short: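 An ERR cell line provided by NTP was seeded at 2,000 cells per well and allowed to settle for 6 h before compounds in DMSO were added. After 18 h at 37 C, luciferase activity was measured by One-Glo luminescence.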
# [16] = test system: estrogen-related receptor alpha (ERRalpha) with PGC-1alpha coactivator, human; assay: qHTS assay to identify small molecule antagonists of the estrogen related receptor signaling pathway with the pleiotropic PPARgamma coactivator (PGC) (AID 1224821; calls by dose curve)
# In short: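 A PGC/ERR cell line supplied by NTP is seeded, allowed 6 h at 37 C, and treated with test compounds in DMSO for 18 h. Signal is then measured as luciferase luminescence using One-Glo.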
# [17] = qHTS assay to identify small molecule antagonists of the estrogen related receptor signaling pathway with the pleiotropic PPARgamma coactivator (PGC) cell viability counter screen (AID 1224822;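 further: potency means the concentration at half of the fitted maximal effect; viability read after 17.5 h compound exposure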)
# In short: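 Multiplexed viability counter screen run in PGC/ERR cells treated with compounds for 17.5 h at 37 C; live-cell protease signal measured by CellTiter-Fluor fluorescence.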
# Chain of Retinoic acid receptor RXR-alpha (Homo sapiens) (P19793 whole entry, looked up): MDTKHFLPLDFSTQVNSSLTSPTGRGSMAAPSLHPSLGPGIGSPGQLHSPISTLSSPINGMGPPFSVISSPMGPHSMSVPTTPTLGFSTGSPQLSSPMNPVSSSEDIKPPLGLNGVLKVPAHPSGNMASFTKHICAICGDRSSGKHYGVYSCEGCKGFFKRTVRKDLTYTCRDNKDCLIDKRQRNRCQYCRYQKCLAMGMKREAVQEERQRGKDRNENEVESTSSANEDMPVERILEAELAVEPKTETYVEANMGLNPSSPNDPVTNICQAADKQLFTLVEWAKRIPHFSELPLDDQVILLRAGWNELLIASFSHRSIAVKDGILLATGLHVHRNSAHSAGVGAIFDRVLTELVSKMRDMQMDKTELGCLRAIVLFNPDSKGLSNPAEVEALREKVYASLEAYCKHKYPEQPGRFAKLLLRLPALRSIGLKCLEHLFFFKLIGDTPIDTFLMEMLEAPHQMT
Compound,Potency [1],outcome [2],Potency [3],outcome [4],Potency [5],Potency [6],Potency [7],outcome [8],Potency [9],Potency [10],Potency [11],Potency [12],Potency [13],Potency [14],Potency [15],Potency [16],Potency [17]
Cc1ccc(OP(=O)(Oc2ccc(C)cc2)Oc2ccc(C)cc2)cc1,inactive,inactive,inactive,inactive,inactive,12.2 µM (active),inactive,inactive,inactive,inactive,inactive,inactive,,,,,
C#C[C@]1(O)CC[C@H]2[C@@H]3CCC4=CC(=O)CC[C@]4(C)[C@H]3CC[C@@]21C,inactive,inactive,inactive,inactive,inactive,inactive,inactive,inactive,inactive,inactive,inactive,inactive,inactive,,,,
COP(=S)(OC)Oc1ccc([N+](=O)[O-])cc1,inactive,inactive,inactive,inactive,inactive,inactive,inactive,inactive,inactive,inactive,inactive,inactive,inactive,inactive,,,
N#CCCCl,inactive,inactive,inactive,inactive,inactive,inactive,inactive,inactive,inactive,inactive,inactive,inactive,inactive,inactive,,,
ClC1C(Cl)C(Cl)C(Cl)C(Cl)C1Cl (configuration not stated),inactive,inactive,55.4 µM (active) and inactive,inactive,inactive,,inactive,inactive,inactive and 43.6 µM (active),inactive,inactive,inactive,inactive,inactive,,,
CCC(C)c1cc([N+](=O)[O-])cc([N+](=O)[O-])c1O (configuration not stated),inactive,inactive,inactive,inactive,inactive,inactive and 7.7 µM (active),inactive,inactive,inactive,inactive,inactive,inactive,,inactive,,,
CCCCOCCOP(=O)(OCCOCCCC)OCCOCCCC,,inactive,inactive,inactive,inactive,inactive,inactive,inactive,inactive,inactive,inactive,inactive,inactive,inactive,,,
CC(C)C(=O)OCC(C)(C)C(OC(=O)C(C)C)C(C)C (configuration not stated),inactive,inactive,inactive,inactive,inactive,inactive,inactive,inactive,inactive,inactive,inactive,inactive,inactive,inactive,,,
COP(=O)(OC)OC,inactive,inactive,inactive,inactive,inactive,inactive,inactive,inactive,inactive,inactive,,,inactive,inactive,,,
O=C(O)C(F)(F)C(F)(F)C(F)(F)C(F)(F)C(F)(F)C(F)(F)C(F)(F)F,,inactive,inactive,inactive,inactive,inactive,inactive,inactive,inactive,inactive,,,,inactive,,,
S=C1NCCN1,inactive,inactive,inactive,inactive,inactive,inactive,inactive,inactive,inactive,inactive,inactive,inactive,,inactive,,,
CCCCCCCCCCCOC(=O)c1ccccc1C(=O)OCCCCCCCCCCC,inactive,inactive,inactive,inactive,inactive,inactive,inactive,inactive,inactive,inactive,inactive,inactive,inactive,inactive,,,
Oc1cc(Cl)ccc1Oc1ccc(Cl)cc1Cl,7.08 µM (active) and 23.9 µM (active),inactive,22.4 µM (active) and inactive,inactive,20 µM (active),15.7 µM (active) and 23.7 µM (active),15.8 µM (active),,17.8 µM (active),31.4 µM (active),,,31.4 µM (active) and 29.8 µM (active),inactive,inactive,inactive,38.6 µM (active)
Oc1ccc(-c2ccccc2)cc1,inactive,inactive,inactive,inactive,inactive,inactive,inactive,inactive,inactive,inactive,inactive,,inactive,5.42 µM (active) and inactive,,,
Cc1cc(Cl)ccc1OCCCC(=O)O,inactive,inactive,inactive,inactive,inactive,inactive,inactive,inactive,inactive,inactive,inactive,inactive,,,,,
O=[N+]([O-])c1cccc2ccccc12,inactive,inactive,inactive,inactive,inactive,inactive,inactive,inactive,inactive,inactive,inactive,inactive,inactive,inactive,,,
CC1(C)C(C=C(Cl)Cl)C1C(=O)OC(C#N)c1cccc(Oc2ccccc2)c1 (configuration not stated),inactive,inactive,inactive,inactive,inactive,inactive,inactive,inactive,inactive,inactive,inactive,inactive,inactive,inactive,,,
NCc1cccnc1,inactive,inactive,inactive,inactive,inactive,inactive,inactive,inactive,inactive,inactive,inactive,inactive,inactive,inactive,,,
C#CCOS(=O)OC1CCCCC1Oc1ccc(C(C)(C)C)cc1 (configuration not stated),38.9 µM (active),inactive,inactive,inactive,inactive,1.94 µM (active) and 3.86 µM (active),inactive,,27.6 µM (active) and 43.6 µM (active),,13.7 µM (active) and 15.4 µM (active),inactive,30.7 µM (active) and 54.5 µM (active),,,,

Compound,Potency [1],outcome [2],Potency [3],outcome [4],Potency [5],Potency [6],Potency [7],outcome [8],Potency [9],Potency [10],Potency [11],Potency [12],Potency [13],Potency [14],Potency [15],Potency [16],Potency [17]
N#CC(Br)Br,inactive,inactive,inactive,inactive,inactive,inactive,inactive,inactive,inactive,inactive,inactive,inactive,inactive,inactive,,,
CCN(CC)N=O,inactive,inactive,inactive,inactive,inactive,inactive,inactive,inactive,inactive,inactive,inactive,inactive,inactive,,,,
OCC(O)CO,inactive,inactive,inactive,inactive,inactive,inactive,inactive,inactive,inactive,inactive,inactive,inactive,,,,,
NNC(=S)NN,inactive,inactive,inactive,inactive,inactive,56 µM (active),inactive,,,inactive,,,,,,,
C=C(C)C(=O)OCC1CO1 (configuration not stated),inactive,inactive,inactive,inactive,inactive,inactive,inactive,inactive,inactive,inactive,inactive,inactive,,inactive,,,
CCCCCCCCOC(=O)c1ccccc1C(=O)OCCCCCCCC,inactive,inactive,inactive,inactive,inactive,inactive,inactive,inactive,inactive,inactive,inactive,inactive,inactive,inactive,,,
CC(C)=CC1C(C(=O)OCc2coc(Cc3ccccc3)c2)C1(C)C (configuration not stated),inactive,inactive,inactive,inactive,inactive,48.6 µM (active),inactive,inactive,,inactive,inactive,inactive,inactive,,,,
Oc1cc(Cl)ccc1Cl,inactive,inactive,inactive,inactive,inactive,inactive,inactive,inactive,inactive,inactive,inactive,inactive,inactive,inactive,,,
COc1ccc(C=O)cc1,inactive,inactive,inactive,inactive,inactive,inactive,inactive,inactive,inactive,inactive,,,inactive,inactive,,,
Oc1cc(Cl)c(Cl)cc1Cl,inactive,inactive,inactive,inactive,inactive,48.2 µM (active),inactive,inactive,inactive,inactive,,,inactive,inactive,,,
Clc1nc(Cl)nc(Cl)n1,inactive,inactive,inactive,inactive,inactive,inactive,inactive,inactive,inactive,inactive,,,,inactive,,,
Cc1c(COC(=O)[C@@H]2[C@H](/C=C(\Cl)C(F)(F)F)C2(C)C)cccc1-c1ccccc1,inactive,inactive,inactive,inactive,inactive,23.8 µM (active) and inactive,inactive,inactive,inactive,inactive,inactive,inactive,,,,,
CCC(C)(c1ccc(O)cc1)c1ccc(O)cc1,inactive,inactive,inactive,inactive,inactive,54.4 µM (active),inactive,inactive,inactive,inactive,,,inactive,inactive,,,
CCCCC(CC)COC(=O)c1ccc(C(=O)OCC(CC)CCCC)c(C(=O)OCC(CC)CCCC)c1 (configuration not stated),inactive,inactive,inactive,inactive,inactive,inactive,inactive,inactive,inactive,inactive,inactive,inactive,inactive,inactive,,,
CC(C)Oc1cc(-n2nc(C(C)(C)C)oc2=O)c(Cl)cc1Cl,13.8 µM (active),inactive,inactive,inactive,inactive,,inactive,inactive,,inactive,,inactive,inactive,,,,
Nc1c(Cl)cc([N+](=O)[O-])cc1Cl,inactive,inactive,inactive,inactive,inactive,inactive and 27.3 µM (active),inactive,inactive,inactive,inactive,inactive,inactive,,inactive,,,
C1=Cc2cccc3cccc1c23,inactive,inactive,inactive,inactive,inactive,inactive,inactive,inactive,inactive,inactive,inactive,inactive,,inactive,,,
NC(=S)Nc1ccccc1,inactive,inactive,inactive,inactive,inactive,31.1 µM (active) and inactive,inactive,inactive,25 µM (active) and inactive,inactive,inactive,inactive,,inactive,,,
CCN(N=O)C(N)=O,inactive,inactive,inactive,inactive,inactive,inactive,inactive,inactive,inactive,inactive,inactive,inactive,,inactive,,,
